This excerpt belongs to a sample that is enriched for hits.
Shiga inhibitor: A qHTS for Small Molecule Inhibitors of Shiga Toxin | hit rate 9.2% among 290,000 | inhibition, % at 38.7 µM | AID 2315, 2010 | Vero cells, Shiga toxin protein synthesis inhibition reporter; in the data active = inhibition mostly above about 28%, no sharp cut-off; inactive = mostly below about 43%
NS1 inh: qHTS Assay for Inhibitors of Influenza NS1 Protein Function; Potency, µM (top dose mostly 46.1 µM); hit rate 0.4% among 270,000; calls by dose curve; also: actives are rising curves; nearly all actives have a fitted effect of over 50% in size
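Compounds were scored for reversing the slow growth caused by influenza A NS1 in S. cerevisiae, measured by optical density at 600 nm. Assay medium contained 2% galactose at pH 6.0; NS1-free yeast of the same strain were the positive control.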
AmpC inh detg: qHTS Inhibitors of AmpC Beta-Lactamase (assay with detergent). AmpC hydrolysis of nitrocefin, absorbance 480 nm, 0.01% Triton. AID 485294, 2010. hit rate 0.041% among 370,000. Potency, µM (top dose mostly 114 µM), most hits filed as inhibitors. P00811; also: nearly all actives have a fitted effect of over 25% in size
Target sequence (P00811 whole entry, looked up): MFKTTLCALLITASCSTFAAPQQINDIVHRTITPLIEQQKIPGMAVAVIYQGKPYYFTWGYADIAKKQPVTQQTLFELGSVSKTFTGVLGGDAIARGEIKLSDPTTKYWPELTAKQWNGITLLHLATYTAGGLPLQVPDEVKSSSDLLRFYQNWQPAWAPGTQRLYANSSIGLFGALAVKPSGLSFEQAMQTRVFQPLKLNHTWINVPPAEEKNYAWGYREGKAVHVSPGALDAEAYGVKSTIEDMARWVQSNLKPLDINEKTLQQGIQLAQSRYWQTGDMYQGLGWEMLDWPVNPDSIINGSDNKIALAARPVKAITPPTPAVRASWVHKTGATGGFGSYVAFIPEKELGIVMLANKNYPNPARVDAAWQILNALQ
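AmpC (5.3 nM in the dispensed reagent) in 20 mM phosphate pH 7.0 with 0.01% (detergent screen) or 0.0001% Triton X-100 was preincubated with compounds for 15 min at room temperature. Nitrocefin was then added from an 800 uM solution, and hydrolysis was followed at 480 nm.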
Cycloheximide cs: Cycloheximide Counterscreen for Small Molecule Inhibitors of Shiga Toxin. cell reporter, cycloheximide protein synthesis inhibition counterscreen. max response, %. hit rate 12% among 300,000; in the data active = max response mostly above about 13%, no sharp cut-off; inactive = mostly below about 14%; also: read at 38.3 µM for the half of the compounds with a filed dose
AmpC inh no detg: qHTS Inhibitors of AmpC Beta-Lactamase (assay without detergent). AID 485341, 2010. Potency, µM (doses to about 57.1 µM), actives largely listed as inhibitors. AmpC nitrocefin hydrolysis, absorbance 480 nm, 0.0001% Triton. hit rate 0.52% among 330,000; also: nearly all actives have a fitted effect of over 20% in size
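AmpC (5.3 nM in the dispensed reagent) in 20 mM phosphate pH 7.0 with 0.01% (detergent screen) or 0.0001% Triton X-100 was preincubated with compounds for 15 min at room temperature. Nitrocefin was then added from an 800 uM solution, and hydrolysis was followed at 480 nm.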
Large screens that a line does not name were inactive. Unless noted, calls follow the shape of the dose curve; as a rule, active = well fitted curve in the direction sought with a large enough effect; inconclusive = small, poorly fitted or top-dose-only effect, or another doubt; inactive = no such curve, though single readings can be large; an effect the other way counts as inactive or inconclusive.

COc1ccc(CNC(=O)C2CCN(S(=O)(=O)c3ccc4c(ccn4C)c3)CC2)cc1	none (no result: Shiga inhibitor, NS1 inh, Cycloheximide cs, AmpC inh no detg)
COc1ccccc1OCc1ccc(C(=O)N(C)C)o1	Cycloheximide cs 25
C/C(=C\c1ccccc1)C(=O)NC1CCSC1=O (stereo not drawn)	Cycloheximide cs 18
O=C(Nc1ccccc1)Nc1cccc2ccccc12	Cycloheximide cs 19
COc1ccc(S(=O)(=O)N2CN(Cc3ccco3)c3nc4ccccc4nc32)cc1	NS1 inh inconclusive
COC(=O)c1ccc(CN(c2ccc(C(=O)O)c(O)c2)S(=O)(=O)c2ccc(Cl)c([N+](=O)[O-])c2)cc1	AmpC inh no detg 7.94µM
c1ccc(OCc2cc(-c3ccccc3)no2)cc1	Shiga inhibitor 76, AmpC inh detg inconclusive, Cycloheximide cs 53 (no result: NS1 inh)
Cc1ccc(S(=O)(=O)Nc2ccccc2C(=O)c2ccc(C)c(C)c2)cc1	none (no result: Shiga inhibitor, AmpC inh detg, Cycloheximide cs, AmpC inh no detg)
COc1cccc(CCNC(=O)c2ccc(Cn3c(SCc4ccccc4)nc4cccnc43)cc2)c1	none (no result: Shiga inhibitor, NS1 inh, Cycloheximide cs, AmpC inh no detg)
O=C(OCc1ccccc1Cl)c1ccccc1C(=O)c1ccccc1	Shiga inhibitor 65, Cycloheximide cs 19
CCOc1ccc(CC(=O)NCC2(N3CCCCC3)CCCCC2)cc1	none
CC(C)Oc1ccc(C(=O)NCC(c2ccc(N(C)C)cc2)N2CCCC2)cc1 (stereo not drawn)	none (no result: Shiga inhibitor, NS1 inh, Cycloheximide cs, AmpC inh no detg)
CN(C)/C=C/C(=O)c1ccc(Cl)cc1Cl	none
O=C(NCCOCCOCCNC(=O)c1cccnc1)c1cccnc1	Cycloheximide cs 16.7
COc1cc2ccccc2cc1C(=O)Nc1cccnc1	Shiga inhibitor 76, Cycloheximide cs 33
COc1ccc(CCNC(=O)[C@H](C)N2C(=O)N3CCc4c([nH]c5ccccc45)[C@@]3(C)C2=O)cc1	AmpC inh detg inconclusive
COc1ccccc1[C@]1(C)ON(c2ccccc2C(F)(F)F)C1=O	none (no result: Shiga inhibitor, NS1 inh, Cycloheximide cs)
CC1=C(C(N)=O)C(c2ccc(F)cc2)n2nc(-c3ccc(N(C)C)cc3)nc2N1 (stereo not drawn)	none (no result: Shiga inhibitor, NS1 inh, Cycloheximide cs, AmpC inh no detg)
CCOC(=O)C1(Cc2cccc(Cl)c2)CCCN(C(=O)c2cnn(CC)c2)C1 (stereo not drawn)	Shiga inhibitor 39, Cycloheximide cs 22
C=C(C)CNC(=S)Nc1nc2c(cc1C(=O)OCC)CCCC2	Shiga inhibitor active, AmpC inh detg inconclusive
O=C(CCn1cccc1)N1CCc2ccccc21	Cycloheximide cs 53
CCN(/C(N)=N/c1nc(C)cc(C)n1)c1ccccc1	AmpC inh detg inconclusive, Cycloheximide cs 13.4
O=C(CN(C(=O)CNC(=O)c1ccco1)c1ccc2c(c1)OCCO2)NC1CCCC1	none
O=C(Cn1nnc(-c2cccc(C(F)(F)F)c2)n1)N1CCCCCC1	none
COc1ccc(/C(C)=N/NC(=O)c2nc(C)cc(C)n2)cc1	Shiga inhibitor 50, Cycloheximide cs 32
CCn1cc(S(=O)(=O)Nc2ccc3c(c2)OCCO3)cn1	Shiga inhibitor 77, Cycloheximide cs 76
O=C(CCc1nnc(-c2ccc3c(c2)OCO3)o1)N(Cc1ccncc1)CC1CCCO1 (stereo not drawn)	none
CCn1nc(-c2ccccc2)nc2c(=O)n(C)c(=O)nc1-2	Shiga inhibitor 48, Cycloheximide cs 43
CCN(CC)c1ccc(C2C(C(N)=O)=C(C)Nc3ncnn32)cc1 (stereo not drawn)	none (no result: Shiga inhibitor, NS1 inh, Cycloheximide cs, AmpC inh no detg)
COc1cccc(NC(=S)NC(=O)c2cccnc2)c1	Shiga inhibitor 39, Cycloheximide cs 18
CCOc1ccc(NC(=O)c2cc3c(C)nc4ccccc4c3o2)cc1	AmpC inh detg inconclusive, AmpC inh no detg 5µM
O=C(c1nnsc1S(=O)(=O)c1ccc(Cl)cc1)N1CCOCC1	Shiga inhibitor 45, Cycloheximide cs 28 (no result: NS1 inh)
Nc1c(C(=O)Nc2ccccc2)sc2nc(-c3ccco3)ccc12	Shiga inhibitor 95, Cycloheximide cs 27
Cc1cccc(CCNC(=O)C2CCC(CNS(=O)(=O)c3c(C)cc(C)cc3C)CC2)c1 (stereo not drawn)	none (no result: Shiga inhibitor, NS1 inh, Cycloheximide cs, AmpC inh no detg)
O=[N+]([O-])c1ccccc1-c1ccc(C(=S)N2CCCCC2)o1	Shiga inhibitor 63, Cycloheximide cs 58
O=C(Nc1ccc2c(c1)OCCO2)c1cncc(Br)c1	Cycloheximide cs 23
CN(c1cccc(NC(=O)CSc2ccc(Cl)cc2)c1)S(C)(=O)=O	none
CCn1c(NC(=O)c2cccs2)nc2ccccc21	Cycloheximide cs 47
COc1cccc(CNS(=O)(=O)c2c(C(=O)N3CCC(C)CC3)c(C)n(C)c2C)c1	none (no result: Shiga inhibitor, NS1 inh, Cycloheximide cs, AmpC inh no detg)
CC(C)(C)n1ncc2c(=O)n(CC(=O)Nc3ccccc3)cnc21	AmpC inh detg inconclusive
CC(C)(C)OC(=O)COc1ccc(/C=N/NC(=O)CN2CCCCC2)cc1	Shiga inhibitor 88, Cycloheximide cs 45
CCOC(=O)C1CCN(S(=O)(=O)CCNC(=O)c2ccc(F)cc2)CC1	none (no result: Shiga inhibitor, NS1 inh, Cycloheximide cs)
O=C(/C=C/Nc1ccccc1)c1ccc(Cl)cc1Cl	Shiga inhibitor 98, Cycloheximide cs 42
COCc1c(CCl)cnc(C)c1O	Shiga inhibitor 48, Cycloheximide cs 8.1
Cc1ccc(/C=N/NC(=O)c2cc(C)oc2C)cc1	Shiga inhibitor 60.1, Cycloheximide cs 53.4
CC(C)Oc1ccccc1-c1nc(SCC(=O)c2ccc(F)cc2)n[nH]1	none (no result: Shiga inhibitor, NS1 inh, Cycloheximide cs, AmpC inh no detg)
CCN(CC)S(=O)(=O)c1ccc(C(=O)C(C#N)c2ccccn2)cc1 (stereo not drawn)	AmpC inh detg inconclusive
O=C(N/N=C/c1ccc2cccc(OCc3ccccc3)c2n1)c1ccc(Br)cc1	AmpC inh detg inconclusive, Cycloheximide cs 18
COc1ccc(CNC(=O)Cn2c(-c3ccccc3)cc(C(C)=O)c2C)cc1OC	none (no result: Shiga inhibitor, NS1 inh, Cycloheximide cs, AmpC inh no detg)
N#CC1=C(N)Oc2c(ccc3ccccc23)C1c1ccsc1 (stereo not drawn)	Shiga inhibitor 57.4, Cycloheximide cs 20.3
O=C(CSc1nnc(NC(=O)C2CC(=O)N(c3ccc(F)cc3)C2)s1)NC1CCCC1 (stereo not drawn)	AmpC inh detg inconclusive
CCOC(=O)c1ccc2c(c1)nc(-c1ccc(F)cc1)c1nccn12	none
O=C(c1ccccc1-c1ncc[nH]1)N1CCc2c([nH]c3ccccc23)C1c1ccccn1 (stereo not drawn)	none
COc1cc(N=C2C(=O)N3c4c(cccc42)C(C)=CC3(C)C)cc(OC)c1	none
CN(C)/N=C/C=C1\CCC/C(=C/c2cccs2)C1=O	Shiga inhibitor 82, Cycloheximide cs 61
COc1ccc(O)c(C(=O)c2cnc3onc(C)c3c2)c1	Cycloheximide cs 21
COc1ccc(C(=O)NCCC2=CCCCC2)cc1[N+](=O)[O-]	Shiga inhibitor 41, Cycloheximide cs 24
Cn1ccc2cc(S(=O)(=O)N3CCN(C(=O)Nc4cccc(F)c4)CC3)ccc21	none (no result: Shiga inhibitor, NS1 inh, Cycloheximide cs, AmpC inh no detg)
CN(C)CCCN1c2ccccc2C(C)(C)c2ccccc21	none (no result: Shiga inhibitor, AmpC inh detg, Cycloheximide cs, AmpC inh no detg)
CC1CC(C)CN(C(=O)CSc2ncnc3sccc23)C1 (stereo not drawn)	none (no result: Shiga inhibitor, NS1 inh, Cycloheximide cs)
C=C1c2cccc(O)c2C(=O)C2C(=O)[C@]3(O)C(=O)C(C(N)=O)C(=O)[C@@H](N(C)C)[C@@H]3[C@@H](O)[C@H]12 (stereo partly drawn)	AmpC inh no detg 8.9µM (no result: Shiga inhibitor, NS1 inh, AmpC inh detg, Cycloheximide cs)
O=C(CSc1ccc2ccccc2c1)NCc1cccs1	Cycloheximide cs 32
CCOc1ccc(/C=N/NC(=S)NC2CC3CCC2C3)cc1 (stereo not drawn)	none
